Experimental data reported in PubChem BioAssay (NCATS).
Inconclusive results are not listed. Active and inactive are the calls of the source. The call rests on the fitted dose curve; in most records, active means well fitted curve in the direction sought with a large enough effect; inconclusive means small, poorly fitted or top-dose-only effect, or another doubt; inactive means no such curve, though single readings can be large; an effect the other way counts as inactive or inconclusive.

Columns and labels:
[1] = test system: Zika virus NS2B-NS3 protease (linked construct); assay: Primary screen NINDS Rhodamine qHTS for Zika virus inhibitors (AID 1347160); further: nearly all actives have a fitted effect of over 55% in size
In short: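 In 10 mM Tris-HCl pH 8.0 containing 0.01% Tween 20, linked NS2B-NS3 protease (25 nM final) is exposed to test compounds for 15 min. Cleavage of 1.5 microM Rhodamine110 substrate is tracked by fluorescence over 15 min.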

[2] = target: Calcium and integrin-binding protein 1 (Homo sapiens) (UniProt Q99828); assay: Primary qHTS for Identification of Calcium Integrin Binding Protein 1 (CIB1) Competitor (AID 1508620);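 further: GST tagged CIB1 binding a fluorescein labelled alphaIIb integrin peptide tracer; top concentration of the series differs between compounds; on the % scale 0 is the no-effect control and ±100 the full control effect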
Sequence of Calcium and integrin-binding protein 1 (Homo sapiens) (Q99828 whole entry, looked up): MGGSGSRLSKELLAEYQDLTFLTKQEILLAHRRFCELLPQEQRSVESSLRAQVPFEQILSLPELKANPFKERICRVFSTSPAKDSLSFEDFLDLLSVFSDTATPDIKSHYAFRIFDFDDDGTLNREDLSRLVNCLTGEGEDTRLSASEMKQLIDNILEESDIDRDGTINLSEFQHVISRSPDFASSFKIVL
In short: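 CIB1-GST (1 uM final) and compound incubated 15 min at room temperature before adding FITC-alphaIIb peptide tracer (100 nM final). Competition for binding read by fluorescence polarization (ex 480, em 540) after another 15 min at room temperature.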

[3] = target: Glutathione peroxidase 1 (Homo sapiens) (UniProt P07203); assay: Primary qHTS Assay for Inhibitors of Recombinant Selenoprotein Glutathione Peroxidase 1 (GPX1) (AID 1845191); further: nearly all actives have a fitted effect of over 65% in size
Sequence of Glutathione peroxidase 1 (Homo sapiens) (P07203 whole entry, looked up): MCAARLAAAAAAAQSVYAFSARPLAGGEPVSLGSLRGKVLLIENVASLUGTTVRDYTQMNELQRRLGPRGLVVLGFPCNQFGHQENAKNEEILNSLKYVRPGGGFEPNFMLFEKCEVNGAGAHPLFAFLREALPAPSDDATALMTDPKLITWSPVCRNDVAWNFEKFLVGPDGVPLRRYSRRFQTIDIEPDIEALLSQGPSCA
In short: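 10 nM GPX1 + cpd, 30 min RT; start w/ 1 mM GSH, 0.5 mM cumene hydroperoxide, 0.5 mM NADPH, 100 nM GR, 0.01% BSA; buffer 50 mM Tris-HCl pH 7.5, 2 mM EDTA, 150 mM NaCl; Fl 340/450, 0 & 15 min.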

[4] = target: Phospholipid hydroperoxide glutathione peroxidase GPX4 (Homo sapiens) (UniProt P36969); assay: Primary qHTS Assay for Inhibitors of Recombinant Selenoprotein Glutathione Peroxidase 4 (GPX4) (AID 1845192); further: nearly all actives have a fitted effect of over 65% in size; further: potency means the concentration at half of the fitted maximal effect
Sequence of Phospholipid hydroperoxide glutathione peroxidase GPX4 (Homo sapiens) (P36969 whole entry, looked up): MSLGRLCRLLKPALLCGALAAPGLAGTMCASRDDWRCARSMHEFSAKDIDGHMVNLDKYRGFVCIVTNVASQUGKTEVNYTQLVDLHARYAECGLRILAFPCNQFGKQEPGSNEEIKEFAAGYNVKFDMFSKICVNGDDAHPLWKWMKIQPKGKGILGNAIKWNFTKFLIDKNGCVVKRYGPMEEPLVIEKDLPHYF
In short: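 NADPH consumption, followed by fluorescence at 340/450 nm between 0 and 15 min, reports GPX4 activity via coupled glutathione reductase (100 nM). Enzyme 200 nM was pre-exposed to compound 30 min; 0.5 mM cumene hydroperoxide and 1 mM GSH served as substrates.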

[5] = target: Luciferin 4-monooxygenase (Photinus pyralis) (UniProt P08659); assay: Primary firefly luciferase (FLuc) qHTS assay for identification of artifact compounds. (AID 1845220); conditions: outcome: dose series up to 54.1 µM unless noted; further: nearly all actives have a fitted effect of over 60% in size
In short: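 Cell-free, 1536-well qHTS. Buffer pH 7.6 with 0.01% Tween-20 and 0.05% BSA; 10 uM D-luciferin, 10 uM ATP; 10 nM P. pyralis luciferase; luminescence after 5 min.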

[6] = Primary fluorescence-based thiol-reactive (MSTI) qHTS assay for identification of artifact compounds. (AID 1845221);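 further: thiol-reactive compounds lower the probe fluorescence signal; nearly all actives have a fitted effect of over 65% in size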
In short: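 Thiol-reactive compounds detected by quenching of 4 uM MSTI fluorescence (525/598 nm) after 1 h room-temperature dark incubation in PBS pH 7.4, 2% DMSO. qHTS titration; percent inhibition Hill-fitted against Acetyl-MSTI/MSTI controls.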

[7] = Primary redox qHTS assay for identification of artifact compounds. (AID 1845223);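 further: 0% = DMSO and 100% = reference compound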
In short: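 Amplex Red (25 uM) and HRP (250 mU/mL) in HBSS, with compounds for 15 min, then 250 uM DTT for 30 min, room temperature, dark. Fluorescence 525/598 nm read; normalized to DMSO and 10 uM DA3003; Hill fit.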

[8] = test system: HaCat; assay: Cytotoxic Profiling of Annotated Libraries Using Quantitative High-Throughput Screening (AID 1296008); conditions: Five cell lines viability, CellTiter-Glo ATP luminescence, 48-72 h; max response: active compounds read low; further: nearly all actives have a fitted effect of over 60% in size; further: potency means the concentration at half of the fitted maximal effect; on max response: on the % scale 0 is the no-effect control and ±100 the full control effect
In short: (§1)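 Cytotoxicity was measured as CellTiter-Glo ATP luminescence, read after 10 min at room temperature. Compound treatment of the cells lasted 48 or 72 hr at 37 degrees Celsius in a qHTS format.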

[9] = test system: NIH3T3; assay: as above; conditions: Five cell lines viability, CellTiter-Glo ATP luminescence, 48-72 h; max response: active compounds read low
In short: as §1

[10] = test system: CAOV3; assay: Primary qHTS to identify gynecologic anti-cancer compounds using libraries of approved drugs and bioactive compounds (AID 1345084); conditions: Gynecologic cancer cell panel viability, ATPlite luminescence, 48 h; series mostly up to 57.5 µM; further: nearly all actives have a fitted effect of over 55% in size; further: potency means the concentration at half of the fitted maximal effect; on activity change, negative = cytotoxicity: on the % scale 0 is the no-effect control and ±100 the full control effect
In short: (§2)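 Five-point cytotoxicity, 48 h drug exposure at 37 C, 5% CO2, on cells seeded 16 h beforehand. ATP content read by ATPlite luminescence.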

[11] = test system: CASKI; assay: as above; conditions: Gynecologic cancer cell panel viability, ATPlite luminescence, 48 h; series mostly up to 57.5 µM
In short: as §2

[12] = test system: Es-2; assay: as above; conditions: Gynecologic cancer cell panel viability, ATPlite luminescence, 48 h; series mostly up to 57.5 µM
In short: as §2

[13] = test system: JEG-3; assay: as above; conditions: Gynecologic cancer cell panel viability, ATPlite luminescence, 48 h; series mostly up to 57.5 µM
In short: as §2

[14] = test system: Tov-21-G; assay: as above; conditions: Gynecologic cancer cell panel viability, ATPlite luminescence, 48 h; series mostly up to 57.5 µM
In short: as §2

[15] = test system: Tov112D; assay: as above; conditions: Gynecologic cancer cell panel viability, ATPlite luminescence, 48 h; series mostly up to 57.5 µM
In short: as §2

[16] = test system: C33A; assay: as above; conditions: Gynecologic cancer cell panel viability, ATPlite luminescence, 48 h; series mostly up to 57.5 µM
In short: as §2

[17] = test system: Hek293T; assay: as above; conditions: Gynecologic cancer cell panel viability, ATPlite luminescence, 48 h, control line for the selectivity index; series mostly up to 57.5 µM
In short: as §2

[18] = test system: OV90; assay: as above; conditions: Gynecologic cancer cell panel viability, ATPlite luminescence, 48 h; series mostly up to 57.5 µM
In short: as §2

[19] = test system: PA-1; assay: as above; conditions: Gynecologic cancer cell panel viability, ATPlite luminescence, 48 h; series mostly up to 57.5 µM
In short: as §2

[20] = test system: Nanoluciferase (engineered Oplophorus gracilirostris luciferase); assay: Primary Nanoluciferase (NLuc) qHTS assay for identification of artifact compounds. (AID 1845222);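 further: 0% = DMSO and -100% = no enzyme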
In short: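 Compounds are pinned into diluted (1:55) conditioned medium of NLuc-expressing S16 cells and held 15 min at room temperature protected from light. Nano-Glo substrate follows, and luminescence is read 5 min later.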

CC[C@@H]1/C=C/C=C/C[C@H](C)C(O)[C@](C)(O)C(=O)[C@H](C)C(O)[C@H](C)C(=O)[C@H](C)[C@@H](O)[C@H](C)/C=C/C(=O)O[C@H]2[C@@H](C)[C@@H](CC1)O[C@]1(O[C@H](C[C@H](C)O)[C@H](C)CC1=O)[C@@H]2C (some centres not stated)
inactive: Potency [1] | Potency [2] | Potency [3] | Potency [4] | outcome [5] inactive [at 11.6 µM] | activity change, negative = thiol reactive [6] -8.56% [at 11.5 µM] | redox activity (% of DA3003) [7] 13.1% [at 11.5 µM] | max response [8] -17.7% | max response [9] -27% | activity change, negative = cytotoxicity [10] -25.5% [at 11.6 µM] | activity change, negative = cytotoxicity [11] -1.41% [at 11.6 µM] | activity change, negative = cytotoxicity [12] -1.68% [at 11.6 µM] | activity change, negative = cytotoxicity [13] 22.8% [at 11.6 µM] | activity change, negative = cytotoxicity [14] 25.5% [at 11.6 µM] | activity change, negative = cytotoxicity [15] -13.7% [at 11.6 µM]

C[C@@H]1O[C@@H](O[C@H]2CC[C@@]3(C)C(CC[C@@H]4C3CC[C@]3(C)[C@@H](C5=CC(=O)OC5)CC[C@]43O)C2)[C@H](O)[C@H](O)[C@H]1O (some centres not stated)
inactive: Potency [1] | Potency [2] | Potency [3] | Potency [4] | outcome [5] inactive [at 25.7 µM] | Potency [6] | Potency [7] | max response [9] -2.8%
active: Potency [8] 2820 nM | Potency [16] 1000 nM | Potency [10] 3980 nM | Potency [11] 4470 nM | Potency [12] 1260 nM | Potency [17] 1000 nM | Potency [18] 5620 nM | Potency [19] 1000 nM | Potency [14] 1000 nM | Potency [15] 355 nM

CCOC(=O)c1ccc(-c2ccc(OC(=O)N(C)Cc3cccc(-c4ccncc4)c3)cc2)cc1
inactive: Potency [3] | Potency [4] | Potency [6] | Potency [20] | Potency [7] | max response [8] -8.03% | Potency [10] | Potency [11] | Potency [12] | Potency [17] | Potency [13] | Potency [18] | Potency [19] | Potency [14] | Potency [15]

CN1CN(c2ccccc2)C2(CCN(CCCC(=O)c3ccc(F)cc3)CC2)C1=O
inactive: Potency [1] | Potency [2] | Potency [3] | Potency [4] | outcome [5] | Potency [6] | Potency [7] | max response [8] 2.53% | Potency [10] | Potency [11] | Potency [12] | Potency [17] | Potency [13] | Potency [19] | Potency [14] | Potency [15]

CO[C@H]1C[C@H](O[C@H]2CC[C@]3(CO)[C@H]4CC[C@]5(C)[C@@H](C6=CC(=O)OC6)CC[C@]5(O)[C@@H]4CC[C@]3(O)C2)O[C@H](C)[C@H]1O
active: Potency [16] 89.1 nM | Potency [10] 355 nM | Potency [11] 891 nM | Potency [12] 199 nM | Potency [17] 224 nM | Potency [18] 1000 nM | Potency [19] 112 nM | Potency [14] 141 nM | Potency [15] 31.6 nM
inactive: Potency [1] | Potency [2] | Potency [3] | Potency [4] | Potency [6] | Potency [20] | Potency [7] | max response [9] 1.22%

COc1ccc2[nH]c(-c3ccccc3)c(CCN(C)C)c2c1
inactive: Potency [1] | Potency [2] | Potency [3] | Potency [20] | Potency [7] | outcome [8] | max response [9] -23.1% | Potency [16] | Potency [10] | Potency [11] | Potency [12] | Potency [17] | Potency [13] | Potency [18] | Potency [19] | Potency [14] | Potency [15]
active: Potency [4] 16100 nM

CCOC(=O)Nc1ccc(NCc2c(C)cc(C)cc2C)cc1N
inactive: Potency [1] | Potency [3] | Potency [4] | outcome [5] | Potency [20] | Potency [7] | max response [9] 0.149% | Potency [16] | Potency [11] | Potency [12] | Potency [17] | Potency [13] | Potency [18] | Potency [19] | Potency [14] | Potency [15]

COC(=O)[C@@]1(C)C(=O)C=C[C@]2(C)c3c(O)cc(C(C)C)cc3[C@H](O)[C@@H](OC(C)=O)C12 (some centres not stated)
inactive: Potency [1] | Potency [2] | Potency [3] | Potency [4] | outcome [5] inactive [at 25.7 µM] | Potency [6] | Potency [20] | Potency [7] | outcome [8] | max response [9] -1.38% | Potency [16] | Potency [10] | Potency [11] | Potency [12] | Potency [17] | Potency [13] | Potency [18] | Potency [19] | Potency [14] | Potency [15]

O=C1Nc2ccc3ncsc3c2/C1=C/c1cnc[nH]1
inactive: Potency [3] | Potency [4] | outcome [5] | Potency [6] | Potency [20] | Potency [7] | Potency [18]
active: Potency [8] 4110 nM | Potency [19] 7940 nM

COc1cccc(NCC(F)Cn2c3ccc(Br)cc3c3cc(Br)ccc32)c1 (configuration not stated)
inactive: Potency [1] | Potency [2] | Potency [3] | Potency [4] | outcome [5] | Potency [6] | Potency [20] | Potency [7] | Potency [18]
active: Potency [8] 8200 nM | Potency [9] 20600 nM | Potency [11] 7940 nM | Potency [19] 20000 nM | Potency [15] 10000 nM

C/C=C(\C)C(=O)O[C@H]1CC2C(=C1C)[C@H]1OC(=O)[C@](C)(O)[C@]1(O)[C@H](OC(=O)CCC)C[C@@]2(C)OC(C)=O (some centres not stated)
active: Potency [9] 4470 nM | Potency [19] 5010 nM | Potency [15] 5010 nM
inactive: Potency [1] | Potency [2] | Potency [3] | Potency [4] | outcome [5] inactive [at 25.7 µM] | Potency [6] | Potency [20] | Potency [7] | Potency [17]

C=C1C(=O)OC2/C=C(\COO)CC/C=C(\COC(C)=O)CC(OC(=O)C(C)CC)C12 (configuration not stated)
inactive: Potency [1] | Potency [2] | Potency [3] | Potency [4] | outcome [5] | Potency [6] | Potency [20] | Potency [7] | outcome [8] | Potency [16] | Potency [10] | Potency [11] | Potency [12] | Potency [13] | Potency [19] | Potency [14] | Potency [15]
